# ± gives the standard deviation of the averaged measurements. About 5,400 targets were measured; listed, in parts, are those with the largest changes and a random draw of the rest.
# Assays:
# Test in all cases: NP40-soluble protein abundance relative to vehicle (solubility fold change) (ratio); higher = more soluble protein in presence of GTP
# [1] = biological target: T1, UniProt Q4ADV7|Q4ADV7-3|Q4ADV7-2
# T1 sequence (whole entry): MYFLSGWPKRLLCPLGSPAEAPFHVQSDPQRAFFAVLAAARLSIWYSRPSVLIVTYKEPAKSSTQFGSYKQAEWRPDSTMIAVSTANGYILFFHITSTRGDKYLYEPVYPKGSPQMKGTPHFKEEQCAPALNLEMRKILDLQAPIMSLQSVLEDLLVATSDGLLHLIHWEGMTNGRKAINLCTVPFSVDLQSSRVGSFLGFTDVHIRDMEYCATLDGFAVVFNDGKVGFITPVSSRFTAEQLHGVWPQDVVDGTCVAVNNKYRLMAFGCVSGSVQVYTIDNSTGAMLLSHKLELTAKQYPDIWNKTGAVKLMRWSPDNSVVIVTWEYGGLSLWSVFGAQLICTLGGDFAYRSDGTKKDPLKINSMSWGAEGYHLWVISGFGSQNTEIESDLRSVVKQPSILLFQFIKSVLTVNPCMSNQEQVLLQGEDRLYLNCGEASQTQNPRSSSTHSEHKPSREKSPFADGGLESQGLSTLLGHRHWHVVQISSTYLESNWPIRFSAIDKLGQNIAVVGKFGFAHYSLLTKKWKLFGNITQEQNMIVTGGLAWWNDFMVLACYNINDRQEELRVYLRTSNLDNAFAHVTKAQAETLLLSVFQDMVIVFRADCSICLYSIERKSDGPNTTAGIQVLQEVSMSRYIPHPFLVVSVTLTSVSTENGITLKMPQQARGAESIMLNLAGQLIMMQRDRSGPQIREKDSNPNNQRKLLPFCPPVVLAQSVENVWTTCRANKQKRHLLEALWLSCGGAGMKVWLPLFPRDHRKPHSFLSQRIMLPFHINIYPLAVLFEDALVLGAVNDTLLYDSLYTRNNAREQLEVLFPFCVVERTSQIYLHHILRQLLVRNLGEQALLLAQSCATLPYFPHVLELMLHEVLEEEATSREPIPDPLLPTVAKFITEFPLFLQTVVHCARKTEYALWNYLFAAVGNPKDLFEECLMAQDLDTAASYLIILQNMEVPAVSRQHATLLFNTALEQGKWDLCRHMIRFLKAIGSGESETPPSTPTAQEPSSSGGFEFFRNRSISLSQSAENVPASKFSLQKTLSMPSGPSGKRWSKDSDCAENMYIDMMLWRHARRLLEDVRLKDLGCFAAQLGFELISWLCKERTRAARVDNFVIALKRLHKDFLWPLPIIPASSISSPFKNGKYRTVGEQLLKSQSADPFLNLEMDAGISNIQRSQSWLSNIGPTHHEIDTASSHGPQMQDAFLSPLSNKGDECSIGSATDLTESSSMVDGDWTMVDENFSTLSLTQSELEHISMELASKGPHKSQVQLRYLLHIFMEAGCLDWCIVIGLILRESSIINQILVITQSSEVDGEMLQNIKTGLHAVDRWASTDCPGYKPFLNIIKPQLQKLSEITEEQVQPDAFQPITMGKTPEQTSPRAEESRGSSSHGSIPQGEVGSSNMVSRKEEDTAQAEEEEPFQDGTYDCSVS
# In short: (§1)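 Eight concentrations, 0.1 to 10 mM, were tested on Jurkat crude lysate for 10 min at room temperature and then 3 min at 37 °C, in three independent experiments. The lysate was solubilised with 0.8% NP40 and benzonase, ultracentrifuged, and the supernatant TMT-labelled for LC-MS/MS. Each value is the fold change against the detergent-processed vehicle in its own replicate, from vsn-normalised intensities.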
# [2] = biological target: T2, UniProt Q68CQ4
# T2 sequence (whole entry): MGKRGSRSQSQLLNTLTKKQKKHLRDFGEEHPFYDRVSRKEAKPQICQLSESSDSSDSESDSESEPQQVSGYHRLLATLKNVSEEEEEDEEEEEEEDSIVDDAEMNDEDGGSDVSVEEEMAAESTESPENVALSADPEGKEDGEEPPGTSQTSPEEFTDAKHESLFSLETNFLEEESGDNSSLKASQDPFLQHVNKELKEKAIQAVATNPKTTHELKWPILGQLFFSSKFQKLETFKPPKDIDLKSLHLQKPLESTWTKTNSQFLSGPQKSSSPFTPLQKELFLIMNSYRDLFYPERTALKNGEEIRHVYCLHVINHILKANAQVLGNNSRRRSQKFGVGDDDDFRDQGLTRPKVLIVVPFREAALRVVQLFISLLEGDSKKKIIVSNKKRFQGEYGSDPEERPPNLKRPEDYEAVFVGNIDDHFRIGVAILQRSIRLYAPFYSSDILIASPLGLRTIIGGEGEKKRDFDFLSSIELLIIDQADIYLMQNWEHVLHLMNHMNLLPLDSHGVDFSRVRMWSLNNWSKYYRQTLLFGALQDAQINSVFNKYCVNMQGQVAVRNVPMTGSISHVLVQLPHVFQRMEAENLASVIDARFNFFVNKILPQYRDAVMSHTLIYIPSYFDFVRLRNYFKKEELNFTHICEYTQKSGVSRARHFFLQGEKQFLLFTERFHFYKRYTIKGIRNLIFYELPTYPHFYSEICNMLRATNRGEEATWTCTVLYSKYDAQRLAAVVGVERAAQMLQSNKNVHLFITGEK
# In short: as §1
# [3] = biological target: T3, UniProt Q6ULP2|Q6ULP2-2|Q6ULP2-4|Q6ULP2-5|Q6ULP2-3
# T3 sequence (whole entry): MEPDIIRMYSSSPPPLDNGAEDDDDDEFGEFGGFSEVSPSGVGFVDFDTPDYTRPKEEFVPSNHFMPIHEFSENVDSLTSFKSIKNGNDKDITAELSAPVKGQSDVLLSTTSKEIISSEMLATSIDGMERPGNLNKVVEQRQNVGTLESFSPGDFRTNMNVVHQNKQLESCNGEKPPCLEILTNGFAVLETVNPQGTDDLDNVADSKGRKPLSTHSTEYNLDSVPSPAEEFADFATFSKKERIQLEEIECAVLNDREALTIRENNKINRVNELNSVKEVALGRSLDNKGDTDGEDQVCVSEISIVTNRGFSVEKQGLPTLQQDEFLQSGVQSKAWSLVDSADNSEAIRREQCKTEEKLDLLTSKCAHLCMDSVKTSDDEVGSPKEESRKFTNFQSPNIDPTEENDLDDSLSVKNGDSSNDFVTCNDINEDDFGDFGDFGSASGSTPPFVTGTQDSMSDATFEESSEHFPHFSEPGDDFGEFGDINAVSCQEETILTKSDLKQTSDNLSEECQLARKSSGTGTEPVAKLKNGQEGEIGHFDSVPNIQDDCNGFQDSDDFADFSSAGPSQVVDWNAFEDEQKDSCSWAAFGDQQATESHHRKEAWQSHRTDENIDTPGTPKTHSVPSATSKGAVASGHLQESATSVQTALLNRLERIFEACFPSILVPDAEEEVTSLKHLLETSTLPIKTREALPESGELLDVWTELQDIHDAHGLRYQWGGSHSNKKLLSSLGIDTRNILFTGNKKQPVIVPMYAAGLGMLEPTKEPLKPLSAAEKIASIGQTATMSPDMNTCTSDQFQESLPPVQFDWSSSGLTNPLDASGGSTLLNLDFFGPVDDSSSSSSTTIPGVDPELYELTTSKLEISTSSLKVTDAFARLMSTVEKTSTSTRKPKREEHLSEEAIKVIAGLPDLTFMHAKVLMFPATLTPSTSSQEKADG
# In short: as §1
structure (smiles),measurement,setting,value
Nc1nc2c(ncn2[C@@H]2O[C@H](COP(=O)(O)OP(=O)(O)OP(=O)(O)O)[C@@H](O)[C@H]2O)c(=O)[nH]1 [guanosine triphosphate],NP40-soluble protein abundance,[1]; concentration: 4mM,1.12 ± 0.18
same,NP40-soluble protein abundance,[1]; concentration: 6mM,0.946 ± 0.025
same,NP40-soluble protein abundance,[1]; concentration: 8mM,0.92397 ± 0.00016
same,NP40-soluble protein abundance,[1]; concentration: 10mM,0.963 ± 0.19
same,NP40-soluble protein abundance,[2]; concentration: 0.1mM,1.02 ± 0.068
same,NP40-soluble protein abundance,[2]; concentration: 0.5mM,1.02 ± 0.051
same,NP40-soluble protein abundance,[2]; concentration: 1mM,1.01 ± 0.048
same,NP40-soluble protein abundance,[2]; concentration: 2mM,0.992 ± 0.04
same,NP40-soluble protein abundance,[2]; concentration: 4mM,0.999 ± 0.026
same,NP40-soluble protein abundance,[2]; concentration: 6mM,0.994 ± 0.042
same,NP40-soluble protein abundance,[2]; concentration: 8mM,1.02 ± 0.046
same,NP40-soluble protein abundance,[2]; concentration: 10mM,1.03 ± 0.048
same,NP40-soluble protein abundance,[3]; concentration: 0.1mM,1.01 ± 0.098
same,NP40-soluble protein abundance,[3]; concentration: 0.5mM,1.02 ± 0.066
same,NP40-soluble protein abundance,[3]; concentration: 1mM,0.979 ± 0.064
same,NP40-soluble protein abundance,[3]; concentration: 2mM,1 ± 0.044
same,NP40-soluble protein abundance,[3]; concentration: 4mM,1.06 ± 0.041
same,NP40-soluble protein abundance,[3]; concentration: 6mM,1 ± 0.023
same,NP40-soluble protein abundance,[3]; concentration: 8mM,1.03 ± 0.033
same,NP40-soluble protein abundance,[3]; concentration: 10mM,1.02 ± 0.042

# — the supplement of paper PMC6411743
